# Test results: PubChem BioAssay (EPA / NIEHS)
# Inconclusive results are not listed. Activity calls are given as the source filed them. The calls were made as follows: active = hit-call score of the fitted dose curve at least 0.9, where 1 is the maximum; inconclusive = response in the unintended direction; inactive = score below 0.9.
# Assays:
# [1] = CPHEA_Stoker_NIS_Cytotoxicity: Cytotoxicity Assessment for CPHEA's Radioactive Iodide Uptake (RAIU) Assay for Sodium/Iodide Symporter (NIS) Inhibition, Stoker and Laws Labs (AID 2283897)
# Summary of the method: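 hNIS-HEK293T-EPA human kidney cells were exposed for 2 hours at room temperature to test chemicals (0.001–100uM, 0.5% final DMSO) in HEPES-buffered HBSS, pH 7.4. Viability was read as ATP content by luciferase bioluminescence, loss of signal versus DMSO.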
# [2] = test system: Sodium/Iodide Symporter (NIS), SLC5A5 (gene 6528); test: CPHEA_Stoker_NIS_Inhibition_RAIU: CPHEA's Radioactive Iodide Uptake (RAIU) Assay for Sodium/Iodide Symporter (NIS) Inhibition, Stoker and Laws Labs (AID 2283841)
# Summary of the method: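 HEK293T cells stably expressing human NIS (hNIS-HEK293T-EPA) were exposed to test chemicals at 0.001–100uM (0.5% final DMSO) with 125I at a final 329pM in HBSS/10mM HEPES pH 7.4. After 2 hours at room temperature and ice-cold washes, intracellular 125I was counted as CPM and normalized to DMSO wells.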
# [3] = test system: zebrafish Peroxisome Proliferator-activated Receptor gamma (PPARg), gene 557037; test: ATG_zfPPARg_XSP2: Attagene TRANS-FACTORIAL Multi-Species (XSP2) HepG2 Assay for zebrafish Peroxisome Proliferator-activated Receptor gamma (PPARg) (AID 2283833);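 also: actives increase reporter signal over DMSO so AC50 reflects activation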
# Summary of the method: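 Multi-species TRANS format in HepG2, 24 h dosing; medium also contained 3 nM 6-alpha-fluorotestosterone and 1.5 nM norgestrel to stimulate androgen receptor. Zebrafish PPARg-GAL4 induced reporter mRNA was measured by RT-PCR/capillary electrophoresis.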
# [4] = test system: turtle Thyroid Hormone Receptor, alpha (TRa), gene 101949057; test: ATG_trTRa_XSP2: Attagene TRANS-FACTORIAL Multi-Species (XSP1) HepG2 Assay for turtle Thyroid Hormone Receptor, alpha (TRa) (AID 2283834);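 also: hits raise reporter mRNA over the DMSO baseline so AC50 marks activators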
# Summary of the method: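 Transfection of HepG2 with multiple reporter transcription units, then chemical dosing for 24 h. Total RNA was reverse-transcribed, reporter sequences PCR-amplified and FAM-labelled, then sized by capillary electrophoresis. DMSO served as baseline.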
# [5] = target: zebrafish Thyroid Hormone Receptor beta (TRb), thrb (gene 30607) (UniProt Q9PVE4); test: ATG_zfTRb_XSP2: Attagene TRANS-FACTORIAL Multi-Species (XSP1) HepG2 Assay for zebrafish Thyroid Hormone Receptor beta (TRb) (AID 2283836)
# Chain of zebrafish Thyroid Hormone Receptor beta (TRb), thrb (gene 30607) (Q9PVE4 whole entry, looked up, the tested form may be a part): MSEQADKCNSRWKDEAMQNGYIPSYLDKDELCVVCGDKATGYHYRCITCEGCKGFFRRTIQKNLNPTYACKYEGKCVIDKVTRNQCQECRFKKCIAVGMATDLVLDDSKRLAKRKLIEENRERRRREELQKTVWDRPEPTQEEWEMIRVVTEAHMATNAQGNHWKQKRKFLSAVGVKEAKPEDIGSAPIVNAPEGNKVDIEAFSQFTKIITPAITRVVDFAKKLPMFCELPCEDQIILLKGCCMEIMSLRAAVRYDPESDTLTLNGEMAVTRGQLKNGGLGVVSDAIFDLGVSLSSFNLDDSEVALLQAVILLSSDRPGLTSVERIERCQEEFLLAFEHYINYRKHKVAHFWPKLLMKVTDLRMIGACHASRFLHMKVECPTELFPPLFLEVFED
# Summary of the method: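 Fluorescence of labelled reporter cDNA fragments, separated by capillary electrophoresis, gives mRNA induction from exogenous NR-Gal4 chimeras in transiently transfected HepG2 cells after 24 h dosing; 3 nM 6-alpha-fluorotestosterone and 1.5 nM norgestrel included in the run.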
# [6] = target: human Thyroid hormone Receptor alpha (TRa), THRA (gene 7067) (UniProt P10827); test: ATG_hTRa_XSP2: Attagene TRANS-FACTORIAL Multi-Species (XSP2) HepG2 Assay for human Thyroid hormone Receptor alpha (TRa) (AID 2283838)
# Chain of human Thyroid hormone Receptor alpha (TRa), THRA (gene 7067) (P10827 whole entry, looked up, the tested form may be a part): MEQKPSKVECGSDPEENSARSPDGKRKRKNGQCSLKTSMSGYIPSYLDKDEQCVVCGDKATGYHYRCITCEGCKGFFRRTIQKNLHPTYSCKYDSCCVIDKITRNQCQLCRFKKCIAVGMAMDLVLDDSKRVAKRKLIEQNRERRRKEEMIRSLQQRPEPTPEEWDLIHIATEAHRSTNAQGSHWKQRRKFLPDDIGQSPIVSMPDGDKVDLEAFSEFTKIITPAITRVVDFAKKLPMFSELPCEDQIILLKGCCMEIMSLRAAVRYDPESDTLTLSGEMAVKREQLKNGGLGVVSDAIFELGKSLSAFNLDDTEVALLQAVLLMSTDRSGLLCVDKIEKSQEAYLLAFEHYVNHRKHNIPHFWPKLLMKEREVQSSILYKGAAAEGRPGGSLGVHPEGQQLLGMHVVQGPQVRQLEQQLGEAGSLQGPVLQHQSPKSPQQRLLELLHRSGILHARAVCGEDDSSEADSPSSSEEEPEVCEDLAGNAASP
# Summary of the method: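 HepG2 cells transiently transfected with multiplexed GAL4-UAS reporter units and exogenous NR-GAL4 chimeras; 24 h chemical exposure with 3 nM 6-alpha-fluorotestosterone and 1.5 nM norgestrel present. Reporter mRNA measured by RT-PCR, FAM labelling, HpaI digestion, capillary electrophoresis; gain-of-signal versus DMSO.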
# [7] = target: frog Thyroid hormone Receptor alpha (TRa), thra-a (gene 397942) (UniProt P15204); test: ATG_frTRa_XSP2: Attagene TRANS-FACTORIAL Multi-Species (XSP2) HepG2 Assay for frog Thyroid hormone Receptor alpha (TRa) (AID 2283839)
# Chain of frog Thyroid hormone Receptor alpha (TRa), thra-a (gene 397942) (P15204 whole entry, looked up, the tested form may be a part): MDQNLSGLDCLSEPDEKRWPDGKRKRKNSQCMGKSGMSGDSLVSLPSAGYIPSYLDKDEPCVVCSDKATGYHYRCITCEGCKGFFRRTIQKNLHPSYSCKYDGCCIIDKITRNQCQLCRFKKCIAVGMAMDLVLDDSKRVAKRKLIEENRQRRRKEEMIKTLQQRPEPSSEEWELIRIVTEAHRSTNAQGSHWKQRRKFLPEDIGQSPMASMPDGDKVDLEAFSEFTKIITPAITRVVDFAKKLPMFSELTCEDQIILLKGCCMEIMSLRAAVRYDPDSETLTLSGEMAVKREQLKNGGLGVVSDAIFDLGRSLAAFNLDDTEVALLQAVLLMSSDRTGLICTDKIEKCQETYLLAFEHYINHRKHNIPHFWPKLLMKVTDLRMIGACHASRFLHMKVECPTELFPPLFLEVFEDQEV
# Summary of the method: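 Transfect HepG2 with multiple reporter units (GAL4-UAS), dose chemical, incubate 24 h. Isolate RNA, reverse-transcribe, PCR-amplify reporter, label with 6-FAM by primer extension, digest with HpaI, run capillary electrophoresis; induction scored against DMSO.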
structure (smiles),measurement,setting,value
O=C(N[C@@H](Cc1ccccc1)[C@@H](O)C(=O)N1C[C@@H](O)[C@@H](O)C1)c1cc2cc(Cl)ccc2[nH]1,outcome,[1],inactive
CCc1c(C(=O)NN2CCCCC2)nn(-c2ccc(Cl)cc2Cl)c1-c1ccc(Br)cc1,outcome,[1],inactive
Cc1ccc(C)c(C)c1,outcome,[1],inactive
CCCCC(CC)COC(=O)CC(C(=O)OCC(CC)CCCC)S(=O)(=O)O (centres undefined),outcome,[2],inactive
same,outcome,[1],inactive
Oc1ccc2ccccc2c1N=Nc1ccccc1,outcome,[2],inactive
same,outcome,[1],inactive
Oc1ccc2c(c1)OC[C@@H](N1CCC(O)(c3ccc(F)cc3)CC1)[C@H]2O,outcome,[2],inactive
same,outcome,[1],inactive
CCCc1cc(=O)[nH]c(=S)[nH]1,outcome,[3],inactive
same,outcome,[4],inactive
same,outcome,[5],inactive
same,outcome,[6],inactive
same,outcome,[7],inactive
